Test results from PubChem BioAssay (Tox21).
Unmarked numbers belong to inactive results. Active and inactive are the calls of the source. The call rests on the fitted dose curve; in most records, active means well fitted curve in the direction sought with a large enough effect in the repeat runs; inconclusive means weak or mixed curves; inactive means flat fitted curve, though single readings scatter.

assay: qHTS assay to test for compound auto fluorescence at 590 nm (red) in HEK293 cells (AID 720679); conditions: red autofluorescence 540/590 nm; series mostly up to 91.3 µM
In short: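 HEK293 cells (2,000/well, medium with 10% dialyzed FBS) attached for 4-5 hr at 37C, received 23 nL compound and were incubated overnight at 37C, 5% CO2. Red fluorescence was then read at 540/590nm Ex/Em, referenced to Rose Bengal sodium.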
On the % scale 0 is the no-effect control and ±100 the full control effect.

Row | SMILES | outcome | fluorescence, % of fluorescent control
1 | CC(=O)SCC(CC(=O)c1ccc(C)cc1)C(=O)O (centres undefined) | inactive | 
2 | CCCCCCC(=O)c1ccccc1 | inactive | 
3 | CC(=O)c1ccc2ccc3ccccc3c2c1 | inactive | 
4 | CC(=O)OCC(=O)[C@@]1(O)CC[C@H]2[C@@H]3CCC4=CC(=O)C=C[C@]4(C)[C@H]3[C@@H](O)C[C@@]21C | inactive | 
5 | CCCCCCCCS(=O)(=O)O | inactive | 
6 | COC(=O)c1c(C)cc(O)c(C)c1O | inactive | 
7 | CCCCCCCCCCCCCCCC(=O)OC |  | -0.225% [at 18.6 µM]
8 | COc1cc(NS(=O)(=O)c2ccc(N)cc2)ncn1 |  | 0.185% [at 18.6 µM]
9 | O=S(=O)(O)c1cc(I)c(O)c2ncccc12 | inactive | 
10 | C[C@H]1COc2c(C3(N)CC3)c(F)cc3c(=O)c(C(=O)O)cn1c23 | inactive | 
11 | CC(C)(O)CCCC1=CCC(C=O)CC1 (centres undefined) | inactive | 
12 | C=CCN1CCc2nc(N)sc2CC1 | inactive | 
13 | O=Cc1ccccc1S(=O)(=O)O | inactive | 
14 | CC[C@@]1(c2ccccc2)NC(=O)N(C)C1=O | inactive | 
15 | c1cc2ccc3ccc4ccc5cccc6c(c1)c2c3c4c56 |  | 0.132% [at 3.72 µM]
16 | CCN1CCN(C(=O)N[C@@H](C(=O)N[C@@H]2C(=O)N3[C@@H]2SC(C)(C)[C@H]3C(=O)O)c2ccccc2)C(=O)C1=O | inactive | 
17 | O=C(O)Cc1c(Cl)ccc(Cl)c1Cl | inactive | 

Row | SMILES | outcome | fluorescence, % of fluorescent control
18 | CC(C)(O)c1ccc(C(C)(C)O)cc1 | inactive | 
19 | NC(=O)CC[C@@H](N)C(=O)O | inactive | 
20 | CCCCCC(CC)OC(=O)CCCOc1ccc(Cl)cc1Cl (centres undefined) | inactive | 
21 | O=C(O)/C=C(\CC(=O)O)C(=O)O | inactive | 
22 | O=C(O)CCC(=O)Nc1ccc(S(=O)(=O)Nc2nccs2)cc1 |  | -0.0693% [at 18.6 µM]
23 | C/C(=N\O)c1ccc(OCC(=O)N2CCCCC2)cc1 | inactive | 
24 | Cc1ccc(Br)cc1 | inactive | 
25 | C=CC(=O)OCCOCCOCC | inactive | 
26 | CC(C)OCCO | inactive | 
27 | CCOC(=O)CC | inactive | 
28 | N#Cc1ccccc1C#N | inactive | 
29 | CN(C)CCc1c[nH]c2ccc(C[C@H]3COC(=O)N3)cc12 | inactive | 
30 | O=C(O)COc1ccc2ccccc2c1 | inactive | 
31 | COC(=O)N/N=C/c1c[n+]([O-])c2ccccc2[n+]1[O-] | inactive | 
32 | CCCCCCCCCCCCCCCC/C=C/C1CC(=O)OC1=O (centres undefined) | inactive | 
33 | COCc1nnc(-c2ccc[n+]([O-])c2)n1-c1c(Cl)c(Cl)cc2[nH]c(=O)c(=O)[nH]c12 | inactive | 
34 | NS(=O)(=O)c1cc2c(cc1C(F)(F)F)NCNS2(=O)=O |  | -0.333% [at 18.6 µM]
